# Bioassay records: PubChem, National Center for Advancing Translational Sciences (NCATS)
# MCF10A rerep – DNA re-replication induction in MCF 10a cells; MCF 10A DNA re-replication, Hoechst nuclear intensity, 48 h; Potency, µM (top dose mostly 46.1 µM), without a hit: top-dose activity, positive = re-replication, usual class: activators; 350,000 tested, 2.9% active; AID 624296; also: potency is read from the fitted curve at half-maximal effect; % of control where 0% means no effect; nearly all actives have a fitted effect of over 50% in size
# SW480 rereplic – inducers of DNA re-replication in SW480 colon cancer cells | SW480 DNA re-replication, Hoechst DNA content imaging, 48 h | Potency, µM (top dose mostly 46.1 µM), for the others: at the highest dose re-replication activation, hits mostly activators | 340,000 tested, 1.8% active | AID 624297; also: potency is read from the fitted curve at half-maximal effect; % of control where 0% means no effect; nearly all actives have a fitted effect of over 55% in size
#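 Cells (250 per well) received 23 nL compound or DMSO by pin tool and were kept 48 hr at 37 C, 5% CO2. Nuclei were then stained with Hoechst for 40 min and scanned for DNA content.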
# KB-V1 MDR tox – KB-V1 MDR subline cytotoxicity; KB-V1 MDR cells viability, CellTiter-Glo, 72 h; Potency, µM (top dose mostly 46.1 µM), hits mostly cytotoxic; 400,000 tested, 3.4% active; also: potency is read from the fitted curve at half-maximal effect; % is scaled to controls: 0 for no effect and ±100 for the full control effect; nearly all actives have a fitted effect of over 60% in size
#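 Compound-treated KB-V1 multidrug-resistant cells, 72 h, 37 degrees C; viability by CellTiter-Glo. Fitted qHTS curves give the values.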
# KB-3-1 cytotox – kills parental KB-3-1 adenocarcinoma cells. KB-3-1 viability, CellTiter-Glo ATP luminescence, 72 h. Potency, µM (highest dose often 46.1 µM), actives largely listed as cytotoxic. 400,000 tested, 1.4% active; also: potency is read from the fitted curve at half-maximal effect; % is scaled to controls: 0 for no effect and ±100 for the full control effect; nearly all actives have a fitted effect of over 60% in size
#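 Parental KB-3-1 viability, qHTS format: 72 h compound exposure, 37 °C; CellTiter-Glo; media-only wells and DMSO plates as controls; concentration-effect fits on corrected data.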
# IL1B secr inh – blocks inflammasome-driven IL-1 beta release; 360,000 tested, 4.7% active; THP-1 LPS/ATP IL-1B secretion, AlphaLISA, 16 h; stronger effect = lower value; activity change, % at 57.5 µM; in the data active = activity change below about -50%; inconclusive = mostly about -30% to -49%; also: % is scaled to controls: 0 for no effect and ±100 for the full control effect
#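 THP-1 cells pretreated 1 hr with compounds (up to 57.5 uM final), then stimulated with LPS (250 ng/mL final) plus ATP (1.25 mM final); secreted IL-1B measured by AlphaLISA after 16 hr, decreased signal indicating inhibition.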
# Numbers without * were called inactive; i = inactive; u = inconclusive; x = not tested or not shown. Most compounds without a hit are left out; they make up all but 9.9% or so of the library. Unless noted, calls follow the shape of the dose curve; as a rule, active = well fitted curve in the direction sought with a large enough effect; inconclusive = small, poorly fitted or top-dose-only effect, or another doubt; inactive = no such curve, though single readings can be large; an effect the other way counts as inactive or inconclusive.
SMILES,MCF10A rerep,SW480 rereplic,KB-V1 MDR tox,KB-3-1 cytotox,IL1B secr inh
CCc1nn2c(=O)cc(COC(=O)c3ccccc3)nc2s1,x,x,u,i,x
COc1ccccc1N1CCN(S(=O)(=O)c2ccc(-c3ccno3)cc2OC)CC1,x,x,i,i,x
COc1ccc(CN(C)C(=O)COC(=O)c2cnc(Cl)c(Cl)c2)cc1,0%,-7%,i,i,-99*
O=C(NCc1ccco1)C1CC(c2ccc(Cl)c(Cl)c2)=NO1 (stereo not given),u,-4%,i,i,21
Cc1ccc(C2=NC(C)(C)N=C2SCC(=O)Nc2ccc(Cl)cc2)cc1,u,17%,u,i,-106*
CCCCCc1nnc(NC(=O)Cn2cnc3ccccc3c2=O)s1,3%,x,i,u,11
Cn1c(C=O)c(C#CC(C)(C)O)c2ccccc21,-8%,-2%,i,i,21
Cc1nnc(N(C)C(=O)c2ccc3c(c2)OCO3)s1,-2%,-31%,i,i,-15
O=C(/C=C/Sc1ccccc1)c1ccc(Cl)cc1,-2%,17%,i,i,-99*
CCCCCCN1C[C@H](n2cc(-c3ccc(F)cc3)nn2)[C@@H](O)C[C@@H]1c1ccccc1,x,x,i,i,12
CCOC(=O)c1c(NC(=O)C2=C(C)NC(=S)NC2c2ccc(F)cc2)sc(C)c1C (stereo not given),18µM*,u,u,i,-87*
O=C(N/N=C/c1cccc(Br)c1)C1CC(=O)N(c2ccccc2)C1 (stereo not given),-13%,u,i,i,-21
COc1cc(NC(=O)c2ccc(Cl)cc2)c(OC)cc1NC(=O)CN1CCCCC1,u,u,i,u,-84*
Oc1ccc2ccc(Cl)cc2c1,0%,8%,i,i,3
CC(C)c1ccc(N2C(=O)CSC23C(=O)N(Cc2ccccc2)c2ccccc23)cc1 (stereo not given),x,x,12µM*,u,x
COc1cc(/C=N/NC(=O)Nc2cccc3nsnc23)cc(OC)c1OC,3.3µM*,u,i,i,-13
Cn1c(O)c(N=NC(N)=S)c2ccccc21,14%,-5%,x,x,x
Cc1ccc(-c2cc3cccc[n+]3cc2-c2ccc(C)cc2)cc1,u,-11%,i,4.6µM*,-88*
CC(=O)c1ccc(NC(=O)CC23CC4CC(C2)CC(n2nnc(C)n2)(C4)C3)cc1,u,-13%,i,i,-12
CCCCCc1ccc(CC(=O)Nn2c(C)nc3ccccc3c2=O)cc1,u,-3%,u,i,-19
CCn1ncc(Br)c1C(=O)Nc1cc([N+](=O)[O-])ccc1C,-7%,-78%,16µM*,u,-9
Cc1ccsc1C(=O)N1CCC1(C)C(=O)NS(=O)(=O)c1ccc(C#N)cc1 (stereo not given),x,x,i,i,-1
CC(C)CC(C(=O)NC1CCCC1)N(Cc1ccc2c(c1)OCO2)C(=O)c1snc(C(N)=O)c1N (stereo not given),u,-2%,i,i,16
CNCc1cc(Br)c(OCC(=O)Nc2ccccc2OC)c(OC)c1,u,u,i,i,-62*
CCOC(=O)c1c(NC(=S)Nc2ccccc2)sc2c1CCN(CC)C2,-1%,0%,i,i,-14
SMILES,MCF10A rerep,SW480 rereplic,KB-V1 MDR tox,KB-3-1 cytotox,IL1B secr inh
COCCCNC(=O)c1sc2nc(C)c(C(=O)Nc3ccc(C)cc3C)c(-c3ccccc3Cl)c2c1N,x,x,i,i,x
O=S(=O)(c1ccccc1)N1CCN(Cc2ccccc2)c2ccccc21,2%,1%,18µM*,i,-5
N#Cc1cc2c(nc1SCc1cccnc1)CCCCC2,-1%,-3%,u,u,-66*
O=C(CSc1nc2ccc(Cl)cc2[nH]1)NCCc1ccccc1,u,-97%,16µM*,i,-15
c1cncc(N=c2scc(-c3cccc4ccccc34)n2CCCn2ccnc2)c1,26%,2%,12µM*,i,-4
c1ccc2oc(-c3ccn[nH]3)cc2c1,4%,-127%,i,i,-1
Nc1nonc1-c1noc(COc2ccccc2Cl)n1,0%,0%,i,i,-57*
CNc1nc2ccccc2n1/N=C/c1cccc(OC)c1OC,17%,-13%,8.2µM*,i,-6
CCO[C@H]1OC(C(=O)N2CCN(Cc3ccccc3)CC2)=C[C@@H](C2CCCCC2)[C@@H]1CCCO,u,u,u,i,-60*
O=C(CSc1nc2ccccc2c(=O)n1-c1ccccc1)N1CCCc2ccccc21,24%,5%,u,i,-17
COCCNC(=O)CN(Cc1ccc(F)cc1)C(=O)CCC(=O)Nc1nccs1,-34%,28%,i,i,9
CCN(CC)CCNC(=O)C(=O)NCC(c1cccnc1)N1CCN(c2ccc(F)cc2)CC1 (stereo not given),x,x,i,i,x
CN1CCN(C(=O)c2cc(COc3ccc(F)cc3Cl)on2)CC1c1ccccc1 (stereo not given),21µM*,u,i,16µM*,-88*
COc1ccc(NC(=O)C(=O)NCC2CCCN2S(=O)(=O)c2cc(C)ccc2C)cc1 (stereo not given),u,16µM*,5.8µM*,5.8µM*,-3
Cc1[nH]c2c(Cl)cccc2c1CCNC(=O)C1CCCCC1C(=O)OCC(F)(F)F (stereo not given),-5%,-1%,u,i,-80*
Cc1cc(C)c(C#N)c(N2CCOCC2)n1,-1%,0%,u,i,-10
CCN(CC)CCN(C(=O)CCS(=O)(=O)c1ccccc1)c1nc2c(C)cc(C)cc2s1,u,u,x,x,-90*
COC(=O)[C@@]1(Cc2ccc(OC)cc2)[C@H]2c3cc(C(=O)N4CCCC4)n(Cc4ccc(C)c(F)c4F)c3C[C@H]2CN1C(=O)c1ccccc1,x,x,7.3µM*,u,-26
Clc1cccc(Cl)c1CNCCCSc1ncccn1,-2%,-4%,i,i,-14
CC(=O)Nc1ccc(-c2ccnc3c2CC(C(=O)NCc2ccco2)O3)cc1 (stereo not given),x,x,i,0.52µM*,40
COc1ccc([C@H]2CC(=O)C=C(c3cc(OC)ccc3OC)C2)cc1,u,u,23µM*,16µM*,-7
CC[C@]1(c2ccccc2OC)ON(c2ccccc2C(F)(F)F)C1=O,u,u,u,23µM*,0
